HT1080 IDH1KD tx: HT-1080 IDH1 knockdown cell toxicity (counter line). HT-1080 IDH1 knockdown viability, ATP luminescence, 48 h. Potency, µM (titrated, usually from 46.1 µM), without a hit: at the highest dose activity, negative = toxicity, most hits filed as cytotoxic. 360,000 tested, 2% active;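 further: 0% = DMSO wells and -100% = cell-free medium wells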
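HT-1080-IDH1KD cells (IDH1 knocked down), 750/well in RPMI with 5% FBS, treated with compound 48 h at 37 degrees C. Viability by CellTiter-Glo luminescence, normalised to DMSO and no-cell wells; concentration-response curves classed.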
TDP1 cell CPT: growth inhibition of DT40 Tdp1-/-;hTDP1 cells with camptothecin (screen for TDP1 inhibitors) | Potency, µM (doses to about 46.2 µM), for inactives: at the top dose activity change, negative = growth inhibition, hits mostly inhibitors | AID 686979 | chicken DT40 Tdp1-/-;hTDP1 cells + 20 nM CPT, ATP luminescence, 48 h | 420,000 tested, 12% active; further: on the % scale 0 is the no-effect control and ±100 the full control effect; nearly all actives have a fitted effect of over 55% in size
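Chicken DT40 Tdp1-/- cells complemented with human TDP1, 400 cells/well, exposed to compounds plus 20 nM camptothecin for at least 48 h at 37 C; viability read as ATP content by CellTiter-Glo luminescence.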
HT1080-NT tox: kills 2HG-producing HT-1080-NT fibrosarcoma cells. Potency, µM (doses to about 46.1 µM), for the others: top-dose activity, negative = less viability, hits mostly cytotoxic. HT-1080-NT fibrosarcoma viability, CellTiter-Glo ATP luminescence, 48 h. AID 686970. 360,000 tested, 1.6% active;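 further: NT is the 2HG producing partner of a matched IDH1 knockdown line; 0% = DMSO-treated cells and -100% = media-only wells without cells; nearly all actives have a fitted effect of over 55% in size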
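Fibrosarcoma NT cells, 750 per well in 5% FBS RPMI, were exposed to compound for 48 hours. Viability: CellTiter-Glo luminescence.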
TGFb inhibitor: inhibitors of TGF-b signaling; HepG2 CAGA-GFP TGF-b/SMAD3 reporter, GFP fluorescence, 18 h; TGF-beta stimulated, 500 pg/mL final; Potency, µM (series often up to 46.1 µM), for inactives: at the highest dose activity, negative = inhibition, usual class: inhibitors; 410,000 tested, 1.2% active; AID 588855; further: on the % scale 0 is the no-effect control and ±100 the full control effect; nearly all actives have a fitted effect of over 65% in size
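HEPG2 CAGA-GFP cells (1000/well, DMEM with 1% FBS) were pre-incubated 2 h at 37 degrees C, given compound by pin tool, then stimulated with TGF-beta at 500 pg/mL final for 18 h before per-cell GFP fluorescence imaging.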
HepG2 viability: kills HepG2 cells in TGF-b inhibitor counter-screen; Potency, µM (top dose mostly 46.1 µM), inactives show at the highest dose activity change, negative = cytotoxicity, usual class: cytotoxic; HepG2 CAGA-GFP viability, ATP luminescence, 18 h; 410,000 tested, 0.76% active
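CellTiter-Glo luminescence gave cytotoxicity after 18 hours at 37 degrees C. The cells were HepG2 CAGA-GFP in 1% FBS DMEM, stimulated with 500 pg/mL TGF-beta after compound addition. %Activity was normalised to no-cell wells (complete cell-killing) and DMSO (no toxicity), and curves were fitted and classified.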
TDP1 cell noCPT: qHTS for Inhibitors of human tyrosyl-DNA phosphodiesterase 1 (TDP1): qHTS in cells in absence of CPT | 420,000 tested, 15% active | Potency, µM (doses to about 46.2 µM), without a hit: at the highest dose activity change, negative = growth inhibition, usual class: inhibitors | DT40 Tdp1-/- hTDP1 cells, no CPT, ATP luminescence, 48 h | AID 686978, 2013; further: on the % scale 0 is the no-effect control and ±100 the full control effect; nearly all actives have a fitted effect of over 55% in size
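Chicken DT40 Tdp1-/- cells stably complemented with human TDP1 were seeded at 400 cells/well with DMSO in place of 20 nM camptothecin. After compound pinning, cells grew at least 48 hr at 37 °C; viability read by CellTiter-Glo luminescence.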
The depositor's hits bear a star; ? = inconclusive; . = no result shown; [ ] = another dose, or the depositor's remark. Only some compounds are listed: those with a hit (about 17% of all), similar ones and a draw of the others. The call rests on the fitted dose curve; in most records, active means well fitted curve in the direction sought with a large enough effect; inconclusive means small, poorly fitted or top-dose-only effect, or another doubt; inactive means no such curve, though single readings can be large; an effect the other way counts as inactive or inconclusive. Potency means the concentration at half of the fitted maximal effect.

SMILES	HT1080 IDH1KD tx	TDP1 cell CPT	HT1080-NT tox	TGFb inhibitor	HepG2 viability	TDP1 cell noCPT
Nc1nc2[nH]cc(CCc3ccc(C(=O)N[C@@H](CCC(=O)O)C(=O)O)cc3)c2c(=O)[nH]1	.	0.047µM*	.	-14%	-7%	0.03µM*
CSc1nc(-c2ccc(C)cc2)[nH]c1S(=O)(=O)c1ccccc1	23µM*	-11%	-18%	-12%	-19%	-23%
CCc1nc2ccc(C(=O)NC(C)(C)C)cn2c1N(CC)Cc1cccc(Br)c1	?	18µM*	?	?	-42%	16µM*
COc1ccc(OCC(=O)Nc2ccc(S(=O)(=O)N(C)c3ccccc3)cc2)cc1	6%	-13%	7%	14%	0%	0%
Cc1ccccc1-c1cc2nc(OCC3CCCO3)n(C)c(=O)c2s1 (centres undefined)	0%	?	-1%	2%	-17%	?
COc1ccc2nc(SCC(=O)Nc3ccccc3C)[nH]c2c1	1%	-24%	3%	-9%	0%	-24%
CCn1nc(C(=O)NCC(c2cccs2)N2CCOCC2)c2ccccc2c1=O (centres undefined)	-3%	15µM*	-3%	-15%	-15%	21µM*
CC(C)C(=O)N1CCN(c2ccccc2NC(=O)c2ccc([N+](=O)[O-])o2)CC1	?	16µM*	-24%	?	-91%	?
COc1cccc(NC(=O)CCNC(=O)Cn2ccc3ccccc3c2=O)c1	1%	11%	4%	?	-15%	2%
COc1ccc2nc(NC(=O)c3cccc(-c4cc5ccccc5oc4=O)c3)sc2c1	18µM*	16µM*	15µM*	-16%	-52%	16µM*
COc1ccc(Cl)cc1NC(=O)CN(C)CC(=O)Nc1ccccc1-c1ccccc1	?	18µM*	-8%	-6%	10%	23µM*
O=C(CN1CCN(c2ccc(O)cc2)CC1)Nc1cc(S(=O)(=O)N2CCCC2)ccc1Cl	-6%	?	-2%	-2%	-11%	18µM*
O=C(N/N=C/c1ccc([N+](=O)[O-])cc1)c1cc(C2CC2)nc2ccccc12	23µM*	9.2µM*	26µM*	-20%	-72%	7.3µM*
COc1cc2cc[n+](Cc3ccc([N+](=O)[O-])cc3)cc2cc1OC	-16%	18µM*	-13%	-7%	-2%	?
COc1cc(C(=O)NCc2nnc(SCC(=O)Nc3nccs3)o2)cc(OC)c1OC	15%	14%	19%	-28%	8%	-1%
CC(O)CNCCOc1ccccc1OCc1ccccc1 (centres undefined)	-6%	?	0%	-3%	-34%	?
COc1cccc(-n2c(SCC(=O)Nc3cccc(C)c3)nc3c([nH]c4ccccc43)c2=O)c1	.	?	.	0%	-2%	?
CCCC(=O)Nc1ccc2nc(C)n(Cc3ccccc3Cl)c(=O)c2c1	-9%	-14%	-6%	-17%	-24%	-14%
COc1ccc(C(=O)c2sc(Nc3ccccc3F)nc2N)cc1	3%	?	13%	-21%	5%	12µM*
CC1CC(C)CN(CCCNC(=O)C2CCCN(c3ncnc4c3nc3n4CCCCC3)C2)C1 (centres undefined)	0%	-2%	-4%	-28%	-26%	-13%
O=C(O)c1c(N2CCCCC2)ccc([N+](=O)[O-])c1N1CCCCC1	-2%	5%	0%	-2%	6%	-6%
CCOC(=O)Cn1c(=O)c2c(nc(Br)n2Cc2ccccc2Cl)n(C)c1=O	-7%	18µM*	-6%	-1%	-21%	23µM*
Cc1cc(C)c(S(=O)(=O)N2CCC3(CC2)OCCN3S(=O)(=O)c2cccs2)c(C)c1	-22%	?	-8%	3%	-8%	23µM*
COc1ccc(/C=N/n2c(C)nc3sc(C)c(C)c3c2=O)cc1	22%	12%	13%	0%	7%	3%
CC(=O)Nc1cccc(NC(=O)Nc2cccc(F)c2)c1	1%	-14%	5%	?	-3%	?
SMILES	HT1080 IDH1KD tx	TDP1 cell CPT	HT1080-NT tox	TGFb inhibitor	HepG2 viability	TDP1 cell noCPT
CCOC(=O)N1CCN(C(=O)CSCC(=O)Nc2nc(-c3ccc(-c4ccccc4)cc3)cs2)CC1	?	3.3µM*	?	-25%	-26%	3.3µM*
C/C(=N\Nc1cc(-c2ccccc2)nc(-c2ccc(Br)cc2)n1)c1cccc(N)c1	18µM*	26µM*	11µM*	?	-33%	?
Cc1ccccc1C(=O)Nc1cc(S(=O)(=O)N2CCCCC2)ccc1N1CCN(C)CC1	-4%	-10%	?	-23%	-28%	-44%
COCc1ccc(C(=O)N2CCCC(Nc3ccc(C(C)C)cc3)C2)o1 (centres undefined)	4%	?	6%	11%	6%	18µM*
CS(=O)(=O)N1CCN(/[N+]([O-])=N/Oc2ccc([N+](=O)[O-])cc2[N+](=O)[O-])CC1 (tested in a mixture with another compound)	.	.	.	-2%	-9%	.
COCCN(CCOC)c1ncc(Cl)c(C(=O)c2c(C)cc3ccccn23)n1	5%	?	8%	-18%	-13%	21µM*
Cc1ccccc1CN1c2ccccc2-c2nc(SCC(=O)c3ccccc3)ncc2S1(=O)=O	.	0%	.	1%	-4%	0%
COCCCNC(=O)c1cccn2c(=O)c3cc4ccccc4cc3nc12	?	18µM*	-8%	4%	-18%	7.3µM*
CCOC(=O)c1ccc(NC(=O)CC2C(=O)N(c3ccccc3)C(=O)N2C2CCCCC2)cc1 (centres undefined)	.	26µM*	.	-8%	-5%	16µM*
CCC1CCCCN1C(=O)CCCc1ccccc1 (centres undefined)	5%	?	-1%	-28%	-42%	-23%
COc1ccc(CC(=O)Nc2ccc3nc(Nc4cccc(Cl)c4)cc(C)c3c2)cc1OC	.	18µM*	.	-21%	4%	16µM*
CCC(C)NC(=O)CCCn1c(=O)c2cccn2c2ccccc21 (centres undefined)	.	-28%	.	-9%	-22%	-10%
CC(=O)N1c2ccc(S(=O)(=O)N3CCCC3)cc2CC1C(=O)Nc1cc(C)cc(C)c1 (centres undefined)	-4%	?	0%	-20%	-38%	23µM*
COc1ccc(N(C(=O)c2cccc(C)c2)S(=O)(=O)c2ccc(Cl)cc2)cc1	.	18µM*	.	?	-45%	?

Screening data as filed in PubChem.
